hiPSC survival = enhancers of human iPSC single-cell survival; hiPSC single-cell survival, ATPlite luminescence; 100% = ROCK inhibitor wells, 0% = DMSO; survival enhancement, % at 20 µM; hit rate 0.044% among 360,000; in the data active = survival enhancement above about 18%;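 also: cells exposed to compounds for 16 hours before the ATP read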
TRAIL sens C8 = sensitizes caspase-8 expressing cells to TRAIL; NB7+C8 cells + TRAIL, ATPlite viability luminescence; inhibition (viability loss, TRAIL sensitization), % at 10 µM; hit rate 1% among 360,000; AID 624354;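 active = compounds causing at least 50% loss of cell viability in the single-dose screen, relative to plate controls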
KKLEB tox = counter-screen for CF NF-kB inhibitors: cytotoxicity | hit rate 0.36% among 360,000 | KKLEB CF airway cells viability, ATPlite luminescence, overnight; active compounds read low; cells stimulated with P. aeruginosa culture filtrate | activity change (cytotoxicity), % at 5 µM | AID 602141;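 active = corrected activity change at or below -50% at 5 µM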
PPC-1+TRAIL kill = kills PPC-1 cancer cells in the presence of TRAIL; AID 1443; PPC-1 cells + TRAIL, ATPLite viability luminescence; cell killing (% activity), % at 4 µM or 5 µM; hit rate 0.41% among 220,000;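 active = cell killing above 50% in the first pass at 4 µM, then a duplicate retest at 5 µM averaging 50% or more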;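 also: plate controls were cells with TRAIL plus DMSO for no effect and medium-only wells lacking cells for full effect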
HIF-2a inh = HIF-2a inhibition; 786-0 RCC cells HIF-2a reporter, luciferase luminescence, overnight; inhibition, % at 18.8 µM; hit rate 0.72% among 360,000;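 active = inhibition of the luminescence signal of 40% or more relative to plate controls, in a single-dose primary screen at 18.75 µM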
CF NFkB inh = blocks PAF-induced NF-kB reporter in cystic fibrosis cells; KKLEB NF-kB-GFP reporter, GFP fluorescence overnight; inhibition, % at 5 µM; hit rate 0.86% among 360,000; AID 588850;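 active = at least 50% inhibition at 5 µM, scaled per plate between neutral and stimulator controls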;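 also: PAF is a Pseudomonas aeruginosa culture filtrate used as stimulus; plate controls were PAF-stimulated DMSO wells for no effect and unstimulated DMSO wells for full effect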
* = called active by the depositor; x = no result given. A selection: hits, their analogues and other compounds. The true share with any hit is near 2.2%.

SMILES	hiPSC survival	TRAIL sens C8	KKLEB tox	PPC-1+TRAIL kill	HIF-2a inh	CF NFkB inh
CCCCNC(=O)c1ccc2nc(CC)c(N(C)Cc3ccc(OC)cc3)n2c1	-1	20	-9	x	1	26
COc1ccc(OC)c2sc(N3CCc4ccccc4C3)nc12	0	17	-4	13	-115	7
CCN(CC)CCCNC(=O)c1[nH]c2ccccc2c1Sc1ccc(Cl)cc1	-1	-5	-25	x	23	9
O=C1C=C(N2CCOCC2)c2cccc3cccc1c23	-1	-9	1	x	-7	-16
CCc1cc2c(COC(=O)CCNS(=O)(=O)c3cccc(C(F)(F)F)c3)cc(=O)oc2cc1O	0	54*	-10	x	-12	24
CN(C)/C=C1/N=C(c2ccccc2)OC1=O	0	0	5	11	-58	3
COc1ccc(N(CC(=O)NC2CC3CCC2C3)S(=O)(=O)c2ccc(C)c([N+](=O)[O-])c2)cc1 (centres undefined)	0	12	-5	x	25	24
CCN1C/C(=C/c2ccc(N3CCOCC3)cc2)C(=O)/C(=C/c2ccc(N3CCOCC3)cc2)C1	-4	-13	3	12	93*	-17
CC(CNC(=O)CCCn1c(=O)c2cccn2c2cccnc21)c1ccccc1 (centres undefined)	-1	4	-2	x	4	2
COc1ccnc2c1c(=O)n(Cc1ccc(Cl)cc1Cl)c(=O)n2C	1	-19	3	x	14	-41
O=C(O)c1cccc(NC(=O)c2ccc(S(=O)(=O)c3ccccc3)cc2)c1	-2	0	8	11	12	-3
COC(=O)c1cc(S(=O)(=O)NCc2ccc(S(N)(=O)=O)cc2)oc1C	-1	-1	-1	-11	4	11
O=C(NCc1ccncc1)c1csc([C@@H]2O[C@H](CO)[C@@H](O)[C@H]2O)n1	4	-12	6	x	12	-26
O=C(NCC1CCCO1)C(c1ccco1)N(Cc1ccc(F)cc1)C(=O)CN1C(=O)c2ccccc2S1(=O)=O (centres undefined)	0	-10	-3	x	5	-3
C/C(=N\Nc1nc(C)cc(-c2ccccc2)n1)c1cccc(N)c1	0	51*	-10	x	-100	-8
O=C(ONC1=NCCCCC1)c1ccc(Cl)cc1	3	83*	-15	-2	30	9
COc1ccc(Nc2nc(Nc3ccc(OC)cc3)nc(-n3[nH]c(=O)c(C)c3C)n2)cc1	0	25	-31	23	-40	87*
CCN1CCN(CCCNC(=O)c2ccc3c(c2)NC(=O)/C(=C\c2cccc(C)c2)S3)CC1	-1	70*	-10	x	8	8
CCC(CC)C(=O)OCC(=O)C1(O)CCC2C3CCC4=CC(=O)CCC4(C)C3C(O)CC21C (centres undefined)	0	3	14	x	6	64*
Cc1cc(-c2ccccc2)n2ncc(-c3ccccc3)c2n1	-3	62*	-30	55*	-46	-4
O=C1CCN(S(=O)(=O)c2ccccc2)CCN1CCOCc1ccc(Cl)cc1	0	-3	12	-4	12	-4
CN(C)c1ccc(/C=C(\C#N)c2ccccn2)cc1	-4	94*	-91*	14	31	-6
COc1cc(/C=C/C(=O)c2ccc(F)cc2)cc(OC)c1OC	-1	-21	3	35	39	10
C=CCNC(=S)N/N=C/c1ccc(C(F)(F)F)cc1	1	51*	1	13	-49	-7
COc1ccc(C(=O)Nc2ccccc2C(=O)NC(Cc2ccc(O)cc2)C(=O)NNC(=O)c2ccncc2)cc1 (centres undefined)	-1	9	3	16	-15	-1
SMILES	hiPSC survival	TRAIL sens C8	KKLEB tox	PPC-1+TRAIL kill	HIF-2a inh	CF NFkB inh
COc1ccc(-n2c(C)cc(-c3cn4cccc(C)c4n3)c2C)cc1	-1	-5	-6	6	-7	2
O=C(c1cc(-c2ccc3c(c2)OCO3)on1)N1CCCCC1	0	57*	-13	x	-21	17
O=C(NCc1ccc(Cl)cc1)C(=O)Nc1nccs1	-2	7	13	22	0	-10
Cc1sc2nc3c4ccccc4c(NCc4ccco4)nn3c(=O)c2c1C	4	8	-6	25	-264	-25
O=C(COc1cc(F)ccc1[N+](=O)[O-])Nc1cc(S(=O)(=O)N2CCCC2)ccc1Cl	0	52*	-5	x	16	-3
COc1ccc(N=C2NC(=O)/C(=C/c3ccc(O)c(OC)c3)S2)cc1	0	-10	-7	3	12	57*
COc1ccc(/C=C2\SC(=S)N(CCC(=O)Nc3ccc(C(=O)O)cc3)C2=O)cc1	0	17	-2	x	8	6
O=C(CC1CCCC1)Nc1nc2ccccc2[nH]1	-3	51*	3	3	-150	5
COc1ccc(C2N=C(N)N=C(N)N2c2ccc(C)cc2)cc1 (centres undefined)	1	-10	-6	1	-6	8
Cc1ccc(N=Cc2cc(Cc3ccccc3Cl)cc([N+](=O)[O-])c2O)c(O)c1	-1	-2	6	7	-32	73*
COc1ccc(N=C2S/C(=C\c3ccc(N4CCOCC4)o3)C(=O)N2CCc2c[nH]c3ccccc23)cc1	40*	40	-16	45	92*	-9
CCN(CC)c1ccc(N)cc1	-2	60*	-15	x	-33	28
CCc1ccc(NC(=O)CCC(=O)c2ccccc2)cc1	0	13	5	x	-44	-2
O=C(Nc1ccc2c(c1)OCCO2)c1ccco1	-3	35	-1	26	-91	-2
Cc1ccc(C)c(NC(=S)NC(NC(=O)Cc2cccc3ccccc23)C(Cl)(Cl)Cl)c1 (centres undefined)	-1	85*	-70*	18	17	71*
O=C(NC(c1ccc(Cl)cc1)c1c(O)ccc2ccccc12)c1ccccc1 (centres undefined)	0	33	-62*	11	20	64*
COc1ccc2cc1Oc1ccc(cc1)C[C@H]1c3c(cc4c(c3Oc3cc5c(cc3OC)CCN(C)[C@@H]5C2)OCO4)CCN1C	-5	7	-22	22	8	9
CN1CCN(c2nc(-c3ccc(C(C)(C)C)cc3)nc3ccccc23)CC1	-1	71*	-38	x	-43	21
Cc1onc(-c2c(Cl)cccc2Cl)c1C(=O)ONC(=O)c1ccccc1	-1	52*	8	3	31	7
COc1ccccc1N1CCN(c2nc(-c3ccccc3)cc(C(F)(F)F)n2)CC1	-1	-3	-19	11	16	31
CCCCCn1c(N)c(-c2nc3ccccc3o2)c2c([N+](=O)[O-])nn(CC)c(=O)c21	5	-7	-4	12	-1	13
Cc1c(CCOC(=O)C23CC4CC(CC(C4)C2)C3)sc[n+]1CC#N	-1	9	-63*	21	1	76*

From PubChem
